# Results as given in ChEMBL document CHEMBL4513216, “Probing the Open Global Health Chemical Diversity Library for Multistage-Active Starting Points for Next-Generation Antimalarials” (ACS Infect Dis, 2020).
# Hit rate of the full screen: of about 65,000 compounds, about 2,100 (3.2%) showed an effect of 50% or more. The median lay at about -52%. This is one part of a sample in which strong results are shown more often than they occur.
# Test system: Plasmodium falciparum
# Assay: Screen against P. falciparum Asexual Blood Stage (ABS), at 5uM
# Format: functional, Dd2
# Details: tested at 5 uM
row,Compound,INHIBITION [%]
1,O=C(C1CCOC1)N1CCC2(CCCNC2)CC1 (stereo unspecified),0.28
2,Cc1nc(CO[C@@H]2CN(Cc3cccnc3)[C@@H]3COC[C@@H]32)cs1,-14.2
3,O=C(NCc1cnn2cccnc12)C1CC2(CCNCC2)CN1 (stereo unspecified),-20.8
4,CC(C)N1CCCCC1c1nc(N(C)C)ncc1I (stereo unspecified),72
5,Cc1ccc(CN(CCN(C)C)C(=O)Cc2cn3ccccc3n2)o1,-67.1
6,O=C(Cc1ccc(F)cc1)N1CCN(CC(O)c2ccccc2)CC1 (stereo unspecified),-18
7,Fc1ccc(CN2CCC3(CC2)CCN(Cc2nccs2)CC3)cc1,86.6
8,CCOC(=O)N1CCCC2(CCCNC2)C1 (stereo unspecified),-33
9,Clc1ccccc1C1(c2ccnc(C3CCCC3)n2)CCNCC1,83
10,Cc1noc(C)c1CN1CCCC2(CCN(C(=O)C3CC3)C2)C1 (stereo unspecified),12.9
11,COc1cc(C2(C(=O)NCCn3ccnc3)CCCC2)ccc1C,50
12,CCOCC(O)CN1CCN(C(=O)Cc2ccc3c(c2)CCO3)CC1 (stereo unspecified),-3.91
13,O=C(Cc1cccs1)N1CC[C@H]2[C@H]1CCN2Cc1cccnc1,19.8
14,CCOCCC(=O)N1C[C@@H]2CC[C@H]1CN(Cc1ccncc1)C2,-31.8
15,O=C1N(Cc2ccccn2)C[C@H]2CN(C3CCOCC3)CCN12,-92.3
16,CC(C)CCC(=O)N1CCC2(CC1)OCCO2,-8.85
17,Cc1nc(CN2CC[C@H]3[C@H]2CCN3c2ncccn2)cs1,-38
18,CN1[C@@H]2CC[C@H]1CN(C(=O)c1ccc(-c3ccccc3)[nH]1)CC2,79.7
19,CC(C)(C)C(=O)N1C[C@H](c2ccsc2)[C@H]2CN(C3CCCCC3)CC[C@H]21,77.3
20,CN(C)C(=O)c1ccc(-c2cccc3c2CCNC3)cc1,-115
21,c1ccc2c(c1)C(NC1CCCC1)CC21CCNCC1 (stereo unspecified),75.7
22,O=S(=O)(NCCN1CC=CC1)c1ccc(Cl)cc1,76.2
23,c1cncc(CO[C@H]2CN(Cc3ccco3)[C@@H]3COC[C@H]23)c1,-14.4
24,COc1ccc2c(ccn2CCN)c1,26.1
25,O=C1NC2(CCc3ccccc31)CCN(Cc1cccnc1)C2 (stereo unspecified),-111
26,O=C1N(c2ccsc2)CCC12CCCN(Cc1cccnc1)C2 (stereo unspecified),-28.4

row,Compound,INHIBITION [%]
1,O=C(CCc1cscn1)N1CCC(C(=O)O)(c2ccccc2)CC1,-11.5
2,Cc1cc(CN2CCO[C@H]3[C@H](OCc4csc(C)n4)CC[C@@H]32)no1,-73.3
3,Cc1ncsc1CN1C[C@@H](OCc2ccccn2)[C@H]2OCCC[C@H]21,-244
4,CCN(Cc1cccnc1)CC1CCCO1 (stereo unspecified),-162
5,CN(C)CCCN(C)C1CCN(c2cccc(-c3cscn3)c2)CC1,81.2
6,CCCN1CCN(C(=O)c2ccnc(N)c2)[C@H]2CS(=O)(=O)C[C@H]21,-88.3
7,NC(=O)CC1CC2(CCNCC2)c2cc(F)ccc21 (stereo unspecified),-82.7
8,Cn1cc(C2SCC(=O)Nc3c2cnn3C(C)(C)C)cn1 (stereo unspecified),-6.82
9,NC(=O)N1CC2(CCNCC2)c2cc(Cl)ccc21,-61
10,COC(=O)CNC(=O)c1cn(Cc2ccccc2F)nn1,-63.8
11,COc1cccc([C@H]2CN(C(C)=O)[C@@H]3CCN(Cc4ccsc4)C[C@H]23)c1,73.9
12,NCC1[C@H]2CN(CCc3ccccc3)C[C@@H]12 (stereo partly specified),86.8
13,CCOCCNC1(c2ccc(Cl)cc2)CCOCC1,27.1
14,c1cnc(N2CCO[C@H]3CN(CC4CC4)C[C@H]32)nc1,3.32
15,COc1cc(OC)c(C2Nc3cc(Cl)ccc3C3=NCCN32)cc1OC (stereo unspecified),81.7
16,CCn1nc(C)c(CN2CCNCC2)c1C,-86.35
17,COc1cc(CN2CCCC(Nc3cccc(F)c3)C2)cc(Cl)c1O (stereo unspecified),91.7
18,Fc1ccc(CN2C[C@@H](OCc3ccccn3)[C@H]3COC[C@H]32)cc1,-62.3
19,COCC1CC2(CCN(Cc3ccncc3)CC2)CN1C(C)C (stereo unspecified),-68
20,CNc1nccnc1C1CCN(C(C)C)CC1,10.5
21,c1cc(COC[C@]23COC[C@H]2CN(CC2CCC2)C3)ccn1,-81.5
22,Cc1c(C)n(CC(O)CN2CCC(C)CC2)c2c(Cl)cccc12 (stereo unspecified),83
23,O=C([C@@H]1Cc2[nH]cnc2CN1Cc1cc2ccccc2o1)N1CCCC1,95
24,CCn1cc(NC(=O)N2CCN(C(=O)Oc3ccccc3)CC2)cn1,-56.8
25,Cc1n[nH]c2c1C(c1cccnc1)SCC(=O)N2 (stereo unspecified),-32.5
26,C/C(=C\c1ccco1)CN(C)C(C)Cc1ccccn1 (stereo unspecified),-54.2

row,Compound,INHIBITION [%]
1,O=C(NC1CC1)[C@H]1CN(Cc2ccccc2)C[C@@H]1C(=O)c1ccccc1,-154
2,CC(C)N1CCC2(CC1)C(=O)N(c1cccnc1)c1ccc(F)cc12,65.4
3,c1ccc(N2CCC3(COCCN(Cc4cccs4)C3)C2)nc1 (stereo unspecified),37.5
4,Cc1cccc(Cc2cc(C)nc(C3CCCNC3)c2)c1 (stereo unspecified),80.1
5,O=C1CC[C@@H]2[C@@H](CCN2Cc2ccncc2)N1c1ccccc1,-11.8
6,O=C1[C@@H]2CCN(Cc3ccoc3)C[C@@H]2OCCN1c1cccnc1,23.5
7,OCCN1CCC(CNCc2ccccc2OC(F)(F)F)CC1,95.8
8,c1ccc(CN2CCN3C[C@H](Oc4cccnc4)C[C@H]3C2)nc1,-10.5
9,c1cnn(C[C@@H]2C[C@@H]3CN(CC4CC4)CC[C@@H]3N2c2nccs2)c1,89.9
10,COCCn1ccc2c(C(=O)NC3CN4CCC3CC4)cccc21 (stereo unspecified),-19.8
11,C[C@@H]1CN(C2CCN(c3ccccc3F)CC2)CC[C@]1(C)O,87.7
12,CC(N)Cc1ccccc1Sc1ccc(O)cc1 (stereo unspecified),72.4
13,c1cc(CN2C[C@@H]3OCCN(CCN4CCCC4)[C@@H]3C2)ccn1,-104
14,Cc1csc([C@H]2C[C@H]3CN(Cc4cc(C)on4)CC[C@@H]3O2)n1,-109
15,CC(C)Oc1ccc(C(O)CNCc2ccccc2C(F)(F)F)cc1 (stereo unspecified),83.2
16,CN1CCN(c2ccc(F)cc2C(N)=O)CC1,-105
17,O=C(NCC1CC1)C1CCC2(CCNCC2)C1 (stereo unspecified),-31.3
18,Clc1cccc(C2CCN(c3ncnc4c3CCNC4)C2)c1 (stereo unspecified),79.6
19,COc1ccc(C(=O)NCCCOC(C)c2ccccc2)c(OC)c1 (stereo unspecified),78.9
20,Cc1noc(C)c1C(=O)N1CCOC2(COCCN(C(C)C)C2)C1 (stereo unspecified),-57.3
21,COc1ccc2c(c1)C1(CCNCC1)CC2NC1CC1 (stereo unspecified),0.674
22,Cc1cc(CN2CC[C@H]3C[C@@H](c4nc(C5CC5)cs4)O[C@@H]3C2)no1,6.98
23,O=C(NCC1CC1)[C@@H]1C[C@@H]2OCCN[C@@H]2C1,-55.3
24,Cc1noc(C)c1CN1C[C@@H]2C[C@H](C(=O)NCC3CC3)N(C)[C@@H]2C1,-8.05
25,NC1(c2nc(-c3cccs3)cc(=O)[nH]2)CCCCC1,-95.6
26,NC(=O)CN1CCCN(C(=O)Cc2ccc(F)cc2)CC1,-158

row,Compound,INHIBITION [%]
1,CC(C)N(C)Cc1cnc2n1CCN(C(=O)NC1CCCC1)C2,83.4
2,Cc1cccc(CN2C(=O)CCC23CCNCC3)n1,-102
3,Cc1ccc(CNCCC(O)(c2nccn2C)C(F)(F)F)o1 (stereo unspecified),73.2
4,Cc1cnn(CC(C)NCc2ccc(C#N)cc2F)c1 (stereo unspecified),-84.2
5,Cn1ncc2c(N3CCCN4CCC[C@H]4C3)nc(C(C)(C)C)nc21,-68.8
6,CCNC(=O)c1cn(C(C)(C)C)c2ncccc12,5.57
7,CCS(=O)(=O)N[C@@H]1CN(Cc2cc(C)on2)C[C@@H]2CCCO[C@@H]21,-96
8,CN(C)[C@@H]1CCN(C(=O)Cc2ccc(F)cc2)[C@H]1Cc1cnn(C)c1,-2.98
9,Cc1cc(CN2CC[C@H]3C[C@H](C(=O)N(C)C)O[C@@H]3C2)no1,-20.9
10,O=C1CN(C(=O)c2ccc(F)cc2)CC(O)CN1Cc1cccs1 (stereo unspecified),88.8
11,Cc1cn2c(n1)C(CNCC1=Cc3cc(Cl)ccc3OC1)CCC2 (stereo unspecified),88.2
12,CN1CCC(O)(CNCc2ccc(F)c(C(F)(F)F)c2)CC1,83.3
13,Cc1noc(CN2CC=C(c3cnn(C4CCS(=O)(=O)C4)c3)CC2)n1 (stereo unspecified),-15.1
14,CN1CCC2(CCCN(c3nccc(C(F)(F)F)n3)C2)CC1,79.4
15,COc1ccccc1C1CNC(=O)c2nc(-c3ncc[nH]3)[nH]c2C1 (stereo unspecified),89.1
16,CCc1cccc(NC(=O)CCN2CC=C(c3cnn(C)c3)CC2)c1,-33.3
17,COc1ccc(CN2CCCC2)cc1Oc1ccc2c(c1)CC(CN)O2 (stereo unspecified),88.2
18,CN(Cc1cc(Cl)cc2cccnc12)CC1CCN(CCO)CC1,88.7
19,Cc1ccc(C(=O)N2C[C@H]3CNC[C@H]3C2)cn1,-104
20,COc1ccc(C(=O)N2CCOC3(CNCCOC3)C2)c(OC)n1 (stereo unspecified),-97.3
21,Cc1nc(O)cc(CN2CC=C(c3cnn(C(C)(C)C)c3)CC2)n1,-58.8
22,CC(C)c1nccc(C2(c3ccccc3Cl)CCNCC2)n1,83.4
23,Cc1noc([C@]23COC[C@H]2CN(Cc2cc(C)on2)C3)n1,-5.88
